# Test results from article PMC7862700, “An all-to-all approach to the identification of sequence-specific readers for epigenetic DNA modifications on cytosine”.
# How the values were obtained:
# Assay in all cases: DAPPL (digital affinity profiling via proximity ligation, sequencing); 10 mM Tris-HCl pH 7.5, 50 mM NaCl, 1 mM DTT, 4% glycerol, room temperature, 30 min; GST-TFs on glutathione beads, 16-mer random dsDNA library, 0.1% formaldehyde crosslink after washing; high values mean tight binding
# Details in all cases: protein: recombinant; tags: N-terminal GST; dsDNA, one strand shown
# ELK1 = molecular target: T1, ELK1 (Homo sapiens, UniProt P19419 1-428)
# T1 sequence: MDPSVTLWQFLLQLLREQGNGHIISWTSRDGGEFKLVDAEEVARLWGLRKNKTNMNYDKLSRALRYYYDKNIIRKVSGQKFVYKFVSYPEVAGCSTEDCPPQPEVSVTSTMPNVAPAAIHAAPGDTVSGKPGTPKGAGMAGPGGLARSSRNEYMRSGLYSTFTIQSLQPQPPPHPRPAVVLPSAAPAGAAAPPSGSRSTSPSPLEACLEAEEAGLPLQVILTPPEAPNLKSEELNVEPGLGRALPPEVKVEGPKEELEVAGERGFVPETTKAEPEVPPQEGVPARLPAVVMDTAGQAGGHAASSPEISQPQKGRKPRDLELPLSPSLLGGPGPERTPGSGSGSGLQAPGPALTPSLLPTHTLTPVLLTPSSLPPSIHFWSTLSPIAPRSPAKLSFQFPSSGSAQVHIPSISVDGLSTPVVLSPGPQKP
# Method in brief: (§1)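 Human transcription factors fused to GST were expressed in yeast, captured on glutathione beads, given DNA barcodes and pooled with a GST-only negative control. Pools were incubated with 200 nmole of a 16-mer random double-stranded DNA library in Tris/NaCl/DTT/glycerol buffer at room temperature for 30 min. They were then washed, crosslinked with 0.1% formaldehyde, proximity-ligated (BsaI/T4 ligase, 1 h, 37 °C), PCR-amplified and sequenced on an Illumina NextSeq500. Binding signal is each 6-mer's read frequency for a factor divided by its frequency for the GST control.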
# GABPA = molecular target: T2, GABPA (Homo sapiens, UniProt Q06546 1-454)
# T2 sequence: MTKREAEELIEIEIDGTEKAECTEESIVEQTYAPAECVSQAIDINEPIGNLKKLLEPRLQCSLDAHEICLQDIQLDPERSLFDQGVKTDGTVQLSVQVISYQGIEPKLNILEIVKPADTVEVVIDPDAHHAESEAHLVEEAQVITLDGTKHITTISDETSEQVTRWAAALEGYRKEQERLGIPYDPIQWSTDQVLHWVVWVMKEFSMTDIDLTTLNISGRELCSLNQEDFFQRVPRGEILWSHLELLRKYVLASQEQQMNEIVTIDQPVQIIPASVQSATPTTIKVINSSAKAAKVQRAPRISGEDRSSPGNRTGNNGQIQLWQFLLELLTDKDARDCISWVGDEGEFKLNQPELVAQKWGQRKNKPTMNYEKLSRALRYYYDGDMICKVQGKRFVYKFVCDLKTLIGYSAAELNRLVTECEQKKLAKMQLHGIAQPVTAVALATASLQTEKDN
# Method in brief: as §1
# ERG = molecular target: T3, ERG (Homo sapiens, UniProt P11308 1-479)
# T3 sequence: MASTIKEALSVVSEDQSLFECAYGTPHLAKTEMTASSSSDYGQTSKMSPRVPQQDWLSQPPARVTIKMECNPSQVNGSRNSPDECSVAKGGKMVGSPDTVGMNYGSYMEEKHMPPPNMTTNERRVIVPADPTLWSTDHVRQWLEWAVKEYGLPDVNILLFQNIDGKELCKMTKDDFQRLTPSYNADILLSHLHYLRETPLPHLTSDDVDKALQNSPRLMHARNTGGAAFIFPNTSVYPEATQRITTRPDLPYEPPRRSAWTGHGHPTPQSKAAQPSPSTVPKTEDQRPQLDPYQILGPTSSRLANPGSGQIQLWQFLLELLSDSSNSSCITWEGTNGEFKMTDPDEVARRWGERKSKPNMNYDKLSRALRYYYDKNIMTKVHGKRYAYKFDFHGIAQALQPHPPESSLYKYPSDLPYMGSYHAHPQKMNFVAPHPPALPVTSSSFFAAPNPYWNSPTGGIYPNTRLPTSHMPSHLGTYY
# Method in brief: as §1
# ELF1 = ELF1 (Homo sapiens, UniProt P32519 1-619)
# Sequence of ELF1 (P32519 whole entry): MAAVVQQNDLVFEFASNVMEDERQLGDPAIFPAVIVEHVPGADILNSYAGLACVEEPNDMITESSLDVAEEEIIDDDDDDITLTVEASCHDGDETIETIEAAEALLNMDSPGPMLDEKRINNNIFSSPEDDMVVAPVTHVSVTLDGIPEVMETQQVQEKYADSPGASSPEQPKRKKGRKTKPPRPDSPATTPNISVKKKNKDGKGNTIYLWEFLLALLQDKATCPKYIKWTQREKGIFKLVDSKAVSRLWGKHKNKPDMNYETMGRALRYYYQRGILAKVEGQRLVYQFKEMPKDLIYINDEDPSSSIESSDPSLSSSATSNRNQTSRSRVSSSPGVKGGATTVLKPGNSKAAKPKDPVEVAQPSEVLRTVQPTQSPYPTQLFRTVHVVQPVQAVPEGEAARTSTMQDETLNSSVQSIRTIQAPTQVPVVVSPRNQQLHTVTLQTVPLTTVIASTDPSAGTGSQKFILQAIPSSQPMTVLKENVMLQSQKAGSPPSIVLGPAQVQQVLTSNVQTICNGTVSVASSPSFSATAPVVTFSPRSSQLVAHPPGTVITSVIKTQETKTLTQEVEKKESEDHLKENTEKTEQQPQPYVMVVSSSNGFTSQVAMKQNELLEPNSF
# Method in brief: as §1
# EHF = molecular target: T4, EHF (Homo sapiens, UniProt Q9NZC4 1-300)
# T4 sequence: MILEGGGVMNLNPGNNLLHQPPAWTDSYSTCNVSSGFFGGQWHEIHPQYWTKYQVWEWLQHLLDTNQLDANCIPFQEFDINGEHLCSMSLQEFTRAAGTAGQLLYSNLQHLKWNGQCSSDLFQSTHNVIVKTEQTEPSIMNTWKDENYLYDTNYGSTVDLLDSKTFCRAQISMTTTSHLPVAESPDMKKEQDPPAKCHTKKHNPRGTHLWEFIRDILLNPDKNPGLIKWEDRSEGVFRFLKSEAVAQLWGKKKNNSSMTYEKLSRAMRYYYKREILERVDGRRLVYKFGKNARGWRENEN
# Method in brief: as §1
# SPIB = SPIB (Homo sapiens, UniProt Q01892 1-262)
# Sequence of SPIB (Q01892 whole entry): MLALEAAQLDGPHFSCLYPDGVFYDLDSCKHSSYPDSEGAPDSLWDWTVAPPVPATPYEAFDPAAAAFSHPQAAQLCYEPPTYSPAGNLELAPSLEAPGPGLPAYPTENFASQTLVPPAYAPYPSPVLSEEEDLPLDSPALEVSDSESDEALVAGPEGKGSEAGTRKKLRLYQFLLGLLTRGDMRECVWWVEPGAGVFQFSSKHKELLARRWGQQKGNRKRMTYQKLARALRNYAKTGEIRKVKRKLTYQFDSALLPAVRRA
# Method in brief: as §1
# FEV = molecular target: T5, FEV (Homo sapiens, UniProt Q99581 1-238)
# T5 sequence: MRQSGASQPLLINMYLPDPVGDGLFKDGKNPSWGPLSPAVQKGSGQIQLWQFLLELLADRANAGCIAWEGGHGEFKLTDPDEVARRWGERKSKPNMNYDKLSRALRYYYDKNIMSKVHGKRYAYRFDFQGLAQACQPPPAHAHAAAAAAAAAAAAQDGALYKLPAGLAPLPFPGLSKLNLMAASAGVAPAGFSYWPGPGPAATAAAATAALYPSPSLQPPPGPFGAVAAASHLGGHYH
# Method in brief: as §1
# ETV5 = ETV5 (Homo sapiens, UniProt P41161 1-510)
# Sequence of ETV5 (P41161 whole entry): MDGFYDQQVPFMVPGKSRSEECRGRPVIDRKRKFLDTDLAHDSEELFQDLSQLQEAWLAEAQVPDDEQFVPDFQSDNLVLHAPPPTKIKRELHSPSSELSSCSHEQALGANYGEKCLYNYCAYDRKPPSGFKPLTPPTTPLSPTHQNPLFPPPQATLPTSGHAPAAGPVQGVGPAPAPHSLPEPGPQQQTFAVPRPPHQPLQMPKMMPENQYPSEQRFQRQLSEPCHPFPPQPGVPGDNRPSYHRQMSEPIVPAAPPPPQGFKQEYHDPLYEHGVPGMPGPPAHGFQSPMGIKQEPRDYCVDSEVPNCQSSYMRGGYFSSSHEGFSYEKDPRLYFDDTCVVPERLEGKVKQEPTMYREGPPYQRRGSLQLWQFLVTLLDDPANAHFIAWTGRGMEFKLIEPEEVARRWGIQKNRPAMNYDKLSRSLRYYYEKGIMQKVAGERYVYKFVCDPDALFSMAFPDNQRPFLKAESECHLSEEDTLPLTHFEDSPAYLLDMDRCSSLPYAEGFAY
# Method in brief: as §1
# ELF4 = ELF4 (Homo sapiens, UniProt Q99607 1-663)
# Sequence of ELF4 (Q99607 whole entry): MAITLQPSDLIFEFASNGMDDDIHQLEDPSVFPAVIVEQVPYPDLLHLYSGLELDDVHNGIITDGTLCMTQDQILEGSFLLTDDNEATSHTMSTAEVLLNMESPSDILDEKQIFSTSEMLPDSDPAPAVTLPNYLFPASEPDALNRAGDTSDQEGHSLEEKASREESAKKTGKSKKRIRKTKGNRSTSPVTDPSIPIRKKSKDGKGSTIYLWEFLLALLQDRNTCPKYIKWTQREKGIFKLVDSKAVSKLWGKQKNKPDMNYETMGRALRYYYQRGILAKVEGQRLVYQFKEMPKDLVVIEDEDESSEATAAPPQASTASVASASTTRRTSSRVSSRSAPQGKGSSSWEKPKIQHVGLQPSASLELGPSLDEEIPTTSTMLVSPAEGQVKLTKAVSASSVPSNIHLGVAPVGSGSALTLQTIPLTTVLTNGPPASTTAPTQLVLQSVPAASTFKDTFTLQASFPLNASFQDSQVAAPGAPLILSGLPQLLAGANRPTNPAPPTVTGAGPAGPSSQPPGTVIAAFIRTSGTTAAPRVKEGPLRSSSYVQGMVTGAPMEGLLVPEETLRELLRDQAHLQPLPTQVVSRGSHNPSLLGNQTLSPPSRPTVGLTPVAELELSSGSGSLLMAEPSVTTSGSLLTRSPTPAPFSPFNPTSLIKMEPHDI
# Method in brief: as §1
# ELK4 = molecular target: T6, ELK4 (Homo sapiens, UniProt P28324-2 1-405)
# T6 sequence: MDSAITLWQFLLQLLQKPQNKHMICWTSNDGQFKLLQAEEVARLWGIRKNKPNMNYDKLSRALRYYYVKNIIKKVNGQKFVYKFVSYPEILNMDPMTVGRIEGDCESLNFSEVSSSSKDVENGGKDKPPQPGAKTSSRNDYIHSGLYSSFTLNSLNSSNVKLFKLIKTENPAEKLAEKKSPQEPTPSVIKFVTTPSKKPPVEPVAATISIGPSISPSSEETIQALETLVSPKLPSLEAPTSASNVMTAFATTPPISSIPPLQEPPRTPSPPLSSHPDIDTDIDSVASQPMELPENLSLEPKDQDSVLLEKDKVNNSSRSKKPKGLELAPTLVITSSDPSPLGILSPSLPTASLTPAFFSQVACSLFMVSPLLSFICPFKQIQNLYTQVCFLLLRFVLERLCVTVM
# Method in brief: as §1
# ELF3 = molecular target: T7, ELF3 (Homo sapiens, UniProt P78545 1-371)
# T7 sequence: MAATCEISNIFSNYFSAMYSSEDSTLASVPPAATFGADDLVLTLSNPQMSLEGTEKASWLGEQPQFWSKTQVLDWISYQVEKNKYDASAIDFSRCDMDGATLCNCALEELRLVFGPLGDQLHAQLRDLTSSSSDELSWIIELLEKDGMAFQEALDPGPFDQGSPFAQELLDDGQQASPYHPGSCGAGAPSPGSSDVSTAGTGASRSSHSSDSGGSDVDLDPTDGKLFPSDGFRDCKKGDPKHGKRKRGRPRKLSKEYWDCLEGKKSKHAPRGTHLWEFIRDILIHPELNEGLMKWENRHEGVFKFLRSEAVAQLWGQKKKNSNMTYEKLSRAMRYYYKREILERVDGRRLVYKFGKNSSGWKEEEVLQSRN
# Method in brief: as §1
# ETV1 = ETV1 (Homo sapiens, UniProt P50549 1-477)
# Sequence of ETV1 (P50549 whole entry): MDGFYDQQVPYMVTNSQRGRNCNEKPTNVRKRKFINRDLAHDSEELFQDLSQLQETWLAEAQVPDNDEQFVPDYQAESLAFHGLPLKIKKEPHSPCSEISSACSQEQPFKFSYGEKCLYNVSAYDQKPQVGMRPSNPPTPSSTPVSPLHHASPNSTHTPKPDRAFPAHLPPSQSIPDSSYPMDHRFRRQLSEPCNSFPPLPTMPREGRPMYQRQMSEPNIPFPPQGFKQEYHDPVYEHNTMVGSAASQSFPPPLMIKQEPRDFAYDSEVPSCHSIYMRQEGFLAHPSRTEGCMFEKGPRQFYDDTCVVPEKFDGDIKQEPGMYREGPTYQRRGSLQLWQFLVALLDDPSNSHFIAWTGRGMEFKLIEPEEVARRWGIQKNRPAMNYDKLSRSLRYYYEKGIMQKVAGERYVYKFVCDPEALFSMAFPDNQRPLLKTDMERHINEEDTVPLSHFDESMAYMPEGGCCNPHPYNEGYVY
# Method in brief: as §1
# ERF = molecular target: T8, ERF (Homo sapiens, UniProt P50548 1-548)
# T8 sequence: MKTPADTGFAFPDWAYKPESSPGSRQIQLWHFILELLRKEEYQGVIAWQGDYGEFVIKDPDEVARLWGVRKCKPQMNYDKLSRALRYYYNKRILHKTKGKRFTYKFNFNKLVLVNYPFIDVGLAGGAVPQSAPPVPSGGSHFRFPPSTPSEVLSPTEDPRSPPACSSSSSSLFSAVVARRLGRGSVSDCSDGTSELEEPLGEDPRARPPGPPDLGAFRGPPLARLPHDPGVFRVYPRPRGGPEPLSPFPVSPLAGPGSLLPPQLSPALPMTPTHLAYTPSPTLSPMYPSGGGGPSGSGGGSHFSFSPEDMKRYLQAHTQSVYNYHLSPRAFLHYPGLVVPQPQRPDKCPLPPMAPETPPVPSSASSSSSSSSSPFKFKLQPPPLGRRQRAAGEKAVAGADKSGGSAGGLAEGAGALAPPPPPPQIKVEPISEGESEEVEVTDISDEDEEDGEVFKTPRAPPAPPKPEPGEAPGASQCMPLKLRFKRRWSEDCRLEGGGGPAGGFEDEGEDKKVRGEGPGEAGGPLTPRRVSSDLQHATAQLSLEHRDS
# Method in brief: as §1
# ETV3L = molecular target: T9, ETV3L (Homo sapiens, UniProt Q6ZN32 1-361)
# T9 sequence: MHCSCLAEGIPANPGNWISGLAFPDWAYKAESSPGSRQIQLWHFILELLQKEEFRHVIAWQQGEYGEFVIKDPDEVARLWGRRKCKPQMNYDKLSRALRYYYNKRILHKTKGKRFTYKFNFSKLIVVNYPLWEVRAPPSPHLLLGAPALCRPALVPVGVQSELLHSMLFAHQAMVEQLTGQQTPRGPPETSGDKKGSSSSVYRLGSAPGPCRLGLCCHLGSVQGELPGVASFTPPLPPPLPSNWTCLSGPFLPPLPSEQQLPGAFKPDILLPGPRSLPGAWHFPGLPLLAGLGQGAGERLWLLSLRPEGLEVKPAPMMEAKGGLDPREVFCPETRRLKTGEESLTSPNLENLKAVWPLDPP
# Method in brief: as §1
# ETS2 = molecular target: T10, ETS2 (Homo sapiens, UniProt P15036 1-469)
# T10 sequence: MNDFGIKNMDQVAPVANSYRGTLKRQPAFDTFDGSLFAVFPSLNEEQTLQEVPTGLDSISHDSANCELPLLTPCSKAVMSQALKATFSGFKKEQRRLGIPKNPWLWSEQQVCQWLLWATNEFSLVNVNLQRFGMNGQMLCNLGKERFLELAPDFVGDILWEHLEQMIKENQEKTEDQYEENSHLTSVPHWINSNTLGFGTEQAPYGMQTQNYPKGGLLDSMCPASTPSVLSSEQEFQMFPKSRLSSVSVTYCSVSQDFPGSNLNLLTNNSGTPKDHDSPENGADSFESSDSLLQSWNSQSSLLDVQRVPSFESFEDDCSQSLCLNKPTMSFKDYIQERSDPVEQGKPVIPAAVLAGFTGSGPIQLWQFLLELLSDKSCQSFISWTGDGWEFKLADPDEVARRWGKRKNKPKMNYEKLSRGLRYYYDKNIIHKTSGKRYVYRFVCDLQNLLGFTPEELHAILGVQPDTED
# Method in brief: as §1
# SPDEF = molecular target: T11, SPDEF (Homo sapiens, UniProt O95238 1-335)
# T11 sequence: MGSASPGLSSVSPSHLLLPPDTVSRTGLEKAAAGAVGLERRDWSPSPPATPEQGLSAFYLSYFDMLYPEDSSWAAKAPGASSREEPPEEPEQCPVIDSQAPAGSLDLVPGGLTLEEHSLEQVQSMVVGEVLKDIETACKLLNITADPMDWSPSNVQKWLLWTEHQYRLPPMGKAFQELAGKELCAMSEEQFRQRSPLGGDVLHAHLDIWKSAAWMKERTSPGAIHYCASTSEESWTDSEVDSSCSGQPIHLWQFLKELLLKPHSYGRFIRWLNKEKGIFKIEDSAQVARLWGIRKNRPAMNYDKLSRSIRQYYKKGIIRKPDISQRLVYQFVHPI
# Method in brief: as §1
# ETV7 = molecular target: T12, ETV7 (Homo sapiens, UniProt Q9Y603 1-341)
# T12 sequence: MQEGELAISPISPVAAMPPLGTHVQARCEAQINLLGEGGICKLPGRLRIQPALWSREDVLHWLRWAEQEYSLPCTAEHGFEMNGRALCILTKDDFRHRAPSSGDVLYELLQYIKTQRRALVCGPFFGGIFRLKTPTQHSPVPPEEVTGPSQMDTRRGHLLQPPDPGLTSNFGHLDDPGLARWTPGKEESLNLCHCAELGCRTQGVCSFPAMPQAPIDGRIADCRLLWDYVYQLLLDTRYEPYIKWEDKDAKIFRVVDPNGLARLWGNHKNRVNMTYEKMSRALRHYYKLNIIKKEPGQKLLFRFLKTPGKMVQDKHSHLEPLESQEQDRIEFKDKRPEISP
# Method in brief: as §1
# ETV3 = molecular target: T13, ETV3 (Homo sapiens, UniProt P41162-2 1-143)
# T13 sequence: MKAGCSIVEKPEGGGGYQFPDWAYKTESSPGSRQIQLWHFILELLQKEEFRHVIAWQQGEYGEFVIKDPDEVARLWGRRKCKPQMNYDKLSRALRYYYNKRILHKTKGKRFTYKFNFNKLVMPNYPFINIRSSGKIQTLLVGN
# Method in brief: as §1
# ETV6 = ETV6 (Homo sapiens, UniProt P41212 1-452)
# Sequence of ETV6 (P41212 whole entry): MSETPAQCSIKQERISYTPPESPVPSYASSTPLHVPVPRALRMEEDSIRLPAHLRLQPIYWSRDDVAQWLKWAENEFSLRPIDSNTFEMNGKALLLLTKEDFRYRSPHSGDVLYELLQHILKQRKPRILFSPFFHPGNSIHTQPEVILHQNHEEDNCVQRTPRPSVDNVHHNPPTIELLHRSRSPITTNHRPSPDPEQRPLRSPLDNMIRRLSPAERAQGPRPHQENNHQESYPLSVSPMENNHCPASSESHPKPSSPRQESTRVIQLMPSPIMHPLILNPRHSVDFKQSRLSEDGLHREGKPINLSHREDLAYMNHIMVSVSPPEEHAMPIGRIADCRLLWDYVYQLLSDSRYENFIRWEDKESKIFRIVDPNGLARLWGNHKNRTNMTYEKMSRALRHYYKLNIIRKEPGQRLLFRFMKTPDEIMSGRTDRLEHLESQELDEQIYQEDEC
# Method in brief: as §1
sequence,measurement,setting,value
ATAATG,binding signal,ELK1,"1.1 fold enrichment (6-mer frequency, TF over GST control)"
same,binding signal,GABPA,"1.06 fold enrichment (6-mer frequency, TF over GST control)"
same,binding signal,ERG,"1.03 fold enrichment (6-mer frequency, TF over GST control)"
same,binding signal,ELF1,"1.11 fold enrichment (6-mer frequency, TF over GST control)"
same,binding signal,EHF,"1.14 fold enrichment (6-mer frequency, TF over GST control)"
same,binding signal,SPIB,"1.19 fold enrichment (6-mer frequency, TF over GST control)"
same,binding signal,FEV,"1.08 fold enrichment (6-mer frequency, TF over GST control)"
same,binding signal,ETV5,"1.09 fold enrichment (6-mer frequency, TF over GST control)"
same,binding signal,ELF4,"1.06 fold enrichment (6-mer frequency, TF over GST control)"
same,binding signal,ELK4,"1.16 fold enrichment (6-mer frequency, TF over GST control)"
same,binding signal,ELF3,"1.03 fold enrichment (6-mer frequency, TF over GST control)"
same,binding signal,ETV1,"1.16 fold enrichment (6-mer frequency, TF over GST control)"
same,binding signal,ERF,"1.09 fold enrichment (6-mer frequency, TF over GST control)"
same,binding signal,ETV3L,"1.2 fold enrichment (6-mer frequency, TF over GST control)"
same,binding signal,ETS2,"1.14 fold enrichment (6-mer frequency, TF over GST control)"
same,binding signal,SPDEF,"1.06 fold enrichment (6-mer frequency, TF over GST control)"
same,binding signal,ETV7,"1.01 fold enrichment (6-mer frequency, TF over GST control)"
same,binding signal,ETV3,"1.09 fold enrichment (6-mer frequency, TF over GST control)"
same,binding signal,ETV6,"1.09 fold enrichment (6-mer frequency, TF over GST control)"
